In ChEMBL document CHEMBL3988442, “University of Dundee, Small-Polar-MMV Screening Library” (2021):
Screen size: about 48,000 compounds; about 13,000 (27%) showed an effect of 50% or more. This is one part of the list.

What follows are compounds tested on Wolbachia pipientis (assay: Anti-Wolbachia Cell-Based Screen). Details: 5 µM.
Format: functional
Parameters: scale not given: in the data most compounds retested in dose-response had high values

Row | SMILES | Percent Effect [%]
1 | Cc1cc(-c2ccccc2C(=O)O)nc(C2CCCN(C)C2)n1 (centres undefined) | 123
2 | CN(Cc1ncc(-c2ccccc2)o1)C1CCCN(c2cccnn2)C1 (centres undefined) | 2.582
3 | CCc1nnc(Nc2cc(C)nc(C3CCN(c4ccncn4)C3)n2)s1 (centres undefined) | 171.2
4 | Cc1cc(C(=O)N2CCO[C@H]3[C@H](Oc4ccccn4)CC[C@@H]32)c(C)[nH]1.O=C(O)C(F)(F)F | -3.803
5 | O=C(NCc1cnc2n1CCN(CC1CC1)CC2)C1CCC1 | 16.9
6 | Cc1noc([C@H]2C[C@H]3OCC[C@H]3N(S(C)(=O)=O)C2)n1 | 101.7
7 | CC(NCc1cccc(NC(=O)C2CCCCC2)c1)c1cnn(C)c1 (centres undefined) | 104.4
8 | CN1CC[C@]2(CN(CC3CCOCC3)C[C@H]2c2ccccc2)C1=O.O=C(O)C(F)(F)F | 123.3
9 | COc1ccc(-c2nnc(CN3CCNC(=O)C3)o2)cc1 | -34.6
10 | N#Cc1ccc(NCCNc2ccc(C(F)(F)F)cn2)nc1 | -10.16
11 | CNc1ncccc1CN1CCCCC1c1cc(C)n2ccnc2n1 (centres undefined) | 94
12 | Cc1ccc(C2(O)CCN(C(=O)CCn3c(C)cccc3=O)CC2)nc1 | 106.7
13 | COCCN1CCCC(CCCc2ccccn2)(C(N)=O)C1 (centres undefined) | 100.6
14 | O=C(Cc1ccc2c(c1)CCO2)N1CCCC(n2cccn2)C1 (centres undefined) | -1.485
15 | CCN1CC2(CCC1=O)CCN(Cc1cc(F)ccc1Cl)CC2 | -6.305
16 | Cc1c(C(=O)N2CCCOCC2)nnn1-c1cccc2cnccc12 | 5.187
17 | CCn1nc2nc(SCC(=O)O)cc(C(F)F)c2c1C | 86.56
18 | Cc1cc(N2CCSCC2)ccc1NC(=O)N(CCO)C1CC1 | -6.894
19 | CN(C)CC(=O)N1CC[C@H]2OCC[C@@]2(COCC2CC2)C1 | -4.204
20 | CCC[C@H]1CN(S(=O)(=O)c2cc(C)ccc2F)C[C@@H]1N | -6.271
21 | Cc1noc(Cl)c1CCC(=O)N1CCc2sccc2C1 | 4.589
22 | CN(Cc1nc(Cc2cccc(C(F)(F)F)c2)no1)C1CCOCC1 | 106.5
23 | CO[C@H]1CN(C(=O)c2ccc(-c3ccccc3)[nH]2)CC[C@H]1N | 104.8
24 | O=C(CCCn1ccnc1)N1CCC2(CC1)[C@H](O)C[C@@H]2OCCO | 0.2303
25 | Cc1cc(NCCNS(=O)(=O)c2cccc(Cl)c2)nc(C)n1 | 15.59

Row | SMILES | Percent Effect [%]
26 | CC(C)Oc1ccc(CNC(=O)c2cc(C(N)=O)cs2)cc1F | -0.429
27 | CCc1cc(NCCC(F)(F)F)nc(N2CCOCC2)n1 | -15.1
28 | Cc1cnc(C(C)(C)NC(=O)NCc2ccon2)s1 | -28.31
29 | CCC(=O)N1CCC2(CC1)CC(CC(N)=O)c1ccc(F)cc12 (centres undefined) | 3.39
30 | Cc1cnc(C(=O)N2CCN(C(=O)C(C)C)[C@@H]3CS(=O)(=O)C[C@@H]32)cn1 | -9.288
31 | COC(=O)[C@H]1C[C@@H](O)CCN1S(=O)(=O)c1ccc(F)cc1F | -1.254
32 | Cc1noc(C(C)N(C)CC(=O)NCCc2ccc(Cl)cc2)n1 (centres undefined) | 103.9
33 | Cn1ccnc1CN1CCCCC1Cn1cccn1 (centres undefined) | 5.027
34 | O=C(c1ccc2c(c1)OCO2)N1CCN(c2cnccn2)CC1 | -2.532
35 | Cc1cnc(N2CCC3(CCC(C(=O)NC(C)C)C3)CC2)nc1.O=C(O)C(F)(F)F (centres undefined) | -24.15
36 | Cn1ccnc1SCCNc1ccnc(C(F)(F)F)n1 | 2.447
37 | Nc1ccnc(N2CCCC(CCc3ccccc3)(C(=O)O)C2)n1 (centres undefined) | -8.777
38 | CC(C)NC(=O)c1ccc2c(c1)nc1n2CCN(Cc2ccccc2)C1 | 112.9
39 | O=C(O)C(F)(F)F.O=C(O)C(F)(F)F.O=C(O)C(F)(F)F.c1cc(CN2CCOCC3(CCN(CC4CCOCC4)CC3)C2)ccn1 | -16.5
40 | Cc1cccc(COCC2c3nnn(C)c3CCN2Cc2ccoc2)n1.O=C(O)C(F)(F)F.O=C(O)C(F)(F)F (centres undefined) | -0.8413
41 | CS(=O)(=O)N1CCc2ccc(C(=O)N3CCn4ncnc4C3)cc21 | 111.8
42 | Cc1nnc(CN(Cc2ccccc2C(F)(F)F)C2CC2)o1 | -10.33
43 | O=C(C1CCS(=O)(=O)CC1)N1CCC(c2ccc(F)cc2)C1 (centres undefined) | -11.81
44 | CN1CC(c2ccccc2)CC12CCN(C(=O)c1c(Cl)cnn1C)CC2 (centres undefined) | 11
45 | CN(C)c1ccc(-c2nnc([C@H]3CCN(C4CCCCC4)C3)o2)cc1 | -10.19
46 | Cc1[nH]ncc1C(=O)N1CCOC(c2cccs2)C1 (centres undefined) | 6.058
47 | COCCN1C(=O)CCC12CCN(c1ncc(F)cn1)CC2.O=C(O)C(F)(F)F | 4.325
48 | Cc1cc(C(=O)N2CCCCC2c2nc(C)cs2)[nH]n1 (centres undefined) | 5.063
49 | CC(C)(C)C(=O)N1CCC(COCc2ccccc2)C1 (centres undefined) | 14.31
50 | COCCN(Cc1ccc(C)o1)C(=O)Nc1nnc(C(F)F)s1 | -29.25

Row | SMILES | Percent Effect [%]
51 | Cl.c1cc(CNCc2ccnc(N3CCOCC3)c2)c2c(c1)OCO2 | 16.56
52 | COCCN1C[C@@H]2CN(S(=O)(=O)c3cccs3)C[C@@H]2C1=O | -21.25
53 | CCOC(C)c1nc(CN2CCC(CNC(C)=O)CC2)cs1 (centres undefined) | -3.059
54 | Cc1cc(C)n(C2CN(c3nc(-c4ccncc4)nc4c3CCC4)C2)n1 | -1.448
55 | Cn1cccc1CN1CCC2(CC1)CN(c1ncccn1)CCO2.O=C(O)C(F)(F)F | 0.2482
56 | Cc1cnc(C(=O)NCc2ccnc(N(C)C)c2)cn1 | 122.7
57 | CCNC(=O)NC[C@H]1COCc2nc3cc(C)ccc3n21 | -20.29
58 | O=C(OC1CCC1)c1ncccc1OCC(F)(F)F | -10.44
59 | Cc1noc(C)c1CCC(=O)NCCc1cccs1 | 18.14
60 | Cc1nc(CN(C)CC2CCCN2c2cccnn2)oc1C (centres undefined) | 2.068
61 | O=S(=O)(NCC1CCN(c2cnccn2)CC1)c1ccc(F)c(Cl)c1 | 114.1
62 | O=C(CN1CCCS1(=O)=O)NCCOc1ccc2c(c1)CCC2 | -4.434
63 | CC(C)CC(C(=O)N(C)Cc1ncnn1C)N1CCCCC1=O (centres undefined) | 7.289
64 | Cc1ccc(CNC(=O)N2CCCCC2CCNS(C)(=O)=O)cc1 (centres undefined) | -22.58
65 | Cc1nc(C)n(CC2CCCN2c2ncnc3sc(C)c(C)c23)n1 (centres undefined) | 109.1
66 | c1csc(-c2noc(CN3CCc4cncnc4C3)n2)c1 | 93.12
67 | O=C(O)C(F)(F)F.O=C1N(CC2CCCC2)CCC12CCN(c1ncc(F)cn1)CC2 | 111.9
68 | CN(C)C(=O)c1cc2c(nc1NCC1CC1)CCNCC2 | 103.6
69 | CCc1cn[nH]c1C1CCCN(C(=O)c2cnc(NC(C)C)nc2)C1 (centres undefined) | -3.348
70 | Cc1ccc(C2CCCCCN2CCNS(C)(=O)=O)o1 (centres undefined) | -18.53
71 | Cc1csc2ncc(-c3ccnc(N4CCCN(C)CC4)n3)c(=O)n12 | 84.49
72 | Cc1ccc(NC(=O)NC(C)Cn2cccn2)cc1 (centres undefined) | -6.589
73 | Cc1ccc(C(C)NC(=O)Cc2c(C)nc3cc(=O)[nH]n3c2C)s1 (centres undefined) | 3.622
74 | CCCN1C(=O)[C@@H]2[C@@H](CCN2C(=O)COC)N(Cc2cccs2)C1=O | 27.38
